Test results reported in PubChem BioAssay AID931 (National Center for Advancing Translational Sciences (NCATS), 2007).
Records with an inconclusive call do not appear. Unmarked numbers belong to inactive results. The source made the active and inactive calls. The call rests on the fitted dose curve; in most records, active means well fitted cell-killing curve with a large enough effect; inconclusive means small, poorly fitted or top-dose-only effect; inactive means flat fitted curve, though single readings scatter.

Experiment: Confirmation and Secondary Assay for Modulators of Hemoglobin Beta Chain Splicing at IVS2 654 locus: Cytotoxicity
Settings: HBB IVS2-654 splicing reporter cells; series mostly up to 46.1 µM; activity change, negative = cytotoxicity: at the top concentration
Description: NIH Chemical Genomics Center [NCGC]
NIH Molecular Libraries Screening Centers Network [MLSCN]
PI Name: Dr. Ryszard Kole
Modulation of Alternative Splicing as Therapy
Abnormal splicing is associated with a number of diseases, including cancer and genetic diseases such as cystic fibrosis, muscular dystrophy and beta-thalassemia. Alteration of disease associated splicing patterns provides a promising target for treatment. […] Mutations in the second intron of the b-globin gene at positions 654 or 705 are clinically relevant and cause mis-splicing which results in an out of frame gene product.
Examination of toxicity of select compounds in EGFP-654 HeLa Cells
HeLa cell lines were stably transfected with a construct in which the EGFP (enhanced green fluorescent protein) cDNA was interrupted by the second intron of the beta-globin gene (IVS2-654). The ISV2 intron contains mutations which cause mis-splicing of EGFP and premature termination of EGFP which results in a nonfluorescent protein product. […] Expression of the transgene was driven by the CMV promoter. Compounds, and related structures identified in the primary screen as potential splicing modulation were examined for their effects on cell toxicity in this follow up assay .
NCGC Assay Protocol Summary:
Toxicity Screening. Freshly thawed HeLa EGFP-654 cells were seeded in 5 ul of optimem media (Invitrogen) containing 2 % fetal calf serum (Hyclone) and 1x penicillin/streptomycin (Invitrogen) at a concentration of 500 cells per well in 1536-well plates. Cells were incubated overnight at 37C in 5% CO2. The next day, cells were treated with DMSO, 500 nM antisense ISV2 654 PNA control oligo, or library compound and allowed to grow at 37C in 5% CO2 for 2 days. Cells were treated with 5 ul/well of freshly prepared ATPlite (Perkin Elmer) and cells were allowed to lyse at room temperature for 5 minutes. Luminescence was captured on an Viewlux CCD imager (Perkin Elmer) using a 15 second integration time and cell death was measured by comparing compound treatments to DMSO treatment (no cell death).
Keywords: Thalassemia, beta-thalassemia, beta-globin, EGFP, ISV2 654, ISV2 705, SSO, PNA, antisense, splicing, ATPlite, toxicity, MLSMR, MLSCN, NIH Roadmap, qHTS, NCGC

Row | SMILES | activity change, negative = cytotoxicity [%] | Potency
1 | Nc1ncnc2c1nc(Cl)n2C1OC(CO)C(O)C1O (centres undefined) | 6.51 | –
2 | Nc1nc(Cl)nc2c1ncn2[C@H]1C[C@H](O)[C@@H](CO)O1 | -14.5 | –
3 | O=c1[nH]c(=O)n(C2CC(O)C(CO)O2)cc1F (centres undefined) | -25 | –
4 | Nc1ccn([C@H]2CC[C@@H](CO)O2)c(=O)n1 | 1.26 | –
5 | OCC1OC(n2cnc3c(Cl)ncnc32)C(O)C1O (centres undefined) | -9.7 | –
6 | OCC1OC(n2cnc3c(=S)nc[nH]c32)C(O)C1O (centres undefined) | – | 3160 nM (active)
7 | NC1=NC(S)C2N=CN=C2N1 (centres undefined) | – | 316 nM (active)
8 | Nc1nc(=O)n(C2OC(CO)C(O)C2O)cc1Cl (centres undefined) | -10.6 | –
9 | N=c1ccn2c(n1)O[C@@H]1[C@@H](O)[C@H](CO)O[C@H]12 | -14 | –
10 | Nc1ncn([C@@H]2O[C@H](CO)[C@@H](O)[C@H]2O)c(=O)n1 | – | 1260 nM (active)
11 | Cn1cnc([N+](=O)[O-])c1Sc1ncnc2nc[nH]c12 | – | 316 nM (active)
12 | CSc1ncnc2c1ncn2C1OC(CO)C(O)C1O (centres undefined) | – | 794 nM (active)
13 | Nc1ncnc2c1nc(Br)n2C1OC(CO)C(O)C1O (centres undefined) | -26.4 | –
14 | S=C1NC=NC2N=CNC12 (centres undefined) | – | 199 nM (active)
